EPAC1 agonist = EPAC1 (human) agonism. O95398. EPAC1 agonist qHTS, biochemical assay; response scale: 100% = response to 6.5 mM cAMP. Potency, µM (top dose mostly 154 µM), most hits filed as activators. 360,000 tested, 0.073% active. AID 720707; further: nearly all actives have a fitted effect of over 60% in size
Target sequence (O95398 whole entry, looked up): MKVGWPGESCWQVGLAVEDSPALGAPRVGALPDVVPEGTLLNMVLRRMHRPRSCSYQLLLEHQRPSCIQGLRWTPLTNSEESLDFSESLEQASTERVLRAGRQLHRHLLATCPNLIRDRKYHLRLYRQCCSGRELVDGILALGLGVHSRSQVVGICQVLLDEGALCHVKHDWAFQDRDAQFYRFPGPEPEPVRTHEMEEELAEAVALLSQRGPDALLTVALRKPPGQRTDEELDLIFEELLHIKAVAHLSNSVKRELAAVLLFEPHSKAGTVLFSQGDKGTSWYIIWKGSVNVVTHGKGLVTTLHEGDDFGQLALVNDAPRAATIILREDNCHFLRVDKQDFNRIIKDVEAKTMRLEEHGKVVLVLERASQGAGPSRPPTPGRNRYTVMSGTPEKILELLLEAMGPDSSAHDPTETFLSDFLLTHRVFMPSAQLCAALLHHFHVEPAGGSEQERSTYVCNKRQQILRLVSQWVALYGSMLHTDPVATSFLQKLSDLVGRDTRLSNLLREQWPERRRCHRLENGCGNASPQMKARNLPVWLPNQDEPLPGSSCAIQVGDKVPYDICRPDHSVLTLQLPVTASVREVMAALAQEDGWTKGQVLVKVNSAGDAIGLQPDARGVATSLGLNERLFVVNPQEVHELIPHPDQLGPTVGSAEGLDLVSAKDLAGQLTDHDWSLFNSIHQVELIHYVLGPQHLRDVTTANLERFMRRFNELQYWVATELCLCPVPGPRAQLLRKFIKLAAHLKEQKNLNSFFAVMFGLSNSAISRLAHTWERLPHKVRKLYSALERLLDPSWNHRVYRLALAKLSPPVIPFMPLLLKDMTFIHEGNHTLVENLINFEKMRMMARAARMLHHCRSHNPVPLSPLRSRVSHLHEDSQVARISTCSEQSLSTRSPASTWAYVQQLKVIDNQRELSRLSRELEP
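Nucleotide exchange by EPAC1 (100 nM) on Rap1B–BODIPY-GDP (250 nM) in the presence of 50 uM GDP is tracked fluorescently at 480/540 nm over 30 min. Signals are normalized to a 6.5 mM cAMP control.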
LDHA block = LDHA (human) enzyme inhibition | purified LDHA, NADH/diaphorase-resazurin fluorescence; stronger effect = lower value | activity change, % (values are at about 110 or 230 µM) | 480,000 tested, 0.15% active | AID 1347041; in the data active means activity change below about -30%; inconclusive means mostly about -25% to -30%
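Remaining NADH was detected by diaphorase (0.133 mg/mL) converting 37 µM resazurin to fluorescent resorufin, read at 0 and 20 minutes. The preceding 5-minute room-temperature reaction used 2 nM LDHA, 0.2 mM sodium pyruvate and 0.06 mM NADH at pH 7.4.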
EPAC2 agonist = EPAC2 (human) agonism. 360,000 tested, 0.079% active. EPAC2 activation, biochemical qHTS; response scale: 100% = 6.5 mM cAMP response. Q8WZA2. Potency, µM (highest dose often 154 µM), usual class: activators; further: nearly all actives have a fitted effect of over 50% in size
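Guanine nucleotide exchange by EPAC2 is measured as reduced fluorescence of BODIPY-GDP once it is released from 250 nM Rap1B. Plates are read kinetically for 30 min at room temperature; results are scaled to 6.5 mM cAMP.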
EPAC2 antag = antagonists of human EPAC2; Q8WZA2; EPAC2 GEF exchange of Rap1B-BODIPY-GDP, fluorescence; Potency, µM (highest dose often 114 µM), actives largely listed as inhibitors; 360,000 tested, 0.18% active; AID 720708; further: nearly all actives have a fitted effect of over 45% in size
EPAC1 antag = EPAC1 (human) antagonism | Potency, µM (doses to about 115 µM), actives largely listed as inhibitors | EPAC1 GEF assay, Rap1b-BODIPY-GDP exchange fluorescence | O95398 | 360,000 tested, 0.14% active; further: nearly all actives have a fitted effect of over 50% in size
USP1-UAF1 inh = blocks the human USP1/UAF1 deubiquitinase complex. O94782. recombinant USP1/UAF1, Ub-Rhodamine cleavage fluorescence. Potency, µM (highest dose often 57.1 µM), hits mostly inhibitors. 390,000 tested, 0.23% active; further: nearly all actives have a fitted effect of over 60% in size
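High-throughput fluorogenic screen: 1nM USP1/UAF1 complex, Ub-Rho substrate 150nM final, 50mM HEPES pH 7.8 with 0.5mM EDTA, 0.1 mg/ml BSA, 1mM TCEP and 0.01% Tween-20.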
A number is an active result; 0 = inactive; ? = inconclusive; - = no result given; ! = not confirmed by another sample; [ ] = remark or other dose. Sampled rows, rich in hits. Any-hit rate of the full collection: about 0.56%. Unless noted, the call rests on the fitted dose curve; in most records, active means well fitted curve in the direction sought with a large enough effect; inconclusive means small, poorly fitted or top-dose-only effect, or another doubt; inactive means no such curve, though single readings can be large; an effect the other way counts as inactive or inconclusive.

SMILES	EPAC1 agonist	LDHA block	EPAC2 agonist	EPAC2 antag	EPAC1 antag	USP1-UAF1 inh
Cc1ccc(CNc2ccc3c(c2)OCO3)cc1	0	0	0	0	0	28µM
O=C(NCC(=O)N(CC1CCCO1)C(C(=O)NC1CCCC1)c1cccnc1)c1ccco1 (stereo unspecified)	0	0	0	0	0	0
Cc1cccc2nc(-c3ccccn3)c(Nc3ccccc3)n12	-	0	-	-	-	0
CCN(CC)c1ccc2cc(-c3nc(-c4cc(OC)c(OC)c(OC)c4)no3)c(=O)oc2c1	-	0	-	-	-	40µM
Cc1cccc(OC(=O)c2ccccc2Br)c1C	-	0	-	-	-	-
COc1ccc(OC)c(-c2csc(NC(=O)COC(=O)c3ccc(NC(=O)CC#N)cc3)n2)c1	0	0	0	0	79µM	0
Cn1c(=O)c(N)c2c3c(c(Br)ccc31)C(=O)c1ccccc1-2	112µM	0	?	0	0	0
COc1cc(CN2CCN(Cc3ccco3)CC2)cc(OC)c1	?	-32	0	0	0	0
CC(C)COc1ccc(C(=O)Nc2nnc(S(=O)(=O)N(C)Cc3ccco3)s2)cc1	-	0	-	-	-	0
CN=c1scc(-c2cccs2)n1/N=C/c1ccc(O)c(O)c1O	0	0	0	0	?	0
COC1(NC(=O)c2ccccc2)C(C)=CC(=O)C=C1C	0	0	0	0	0	0
Oc1sc(C=Nc2ccccc2)c2ccccc12	0	0	?	0	0	28µM
COc1ccc(-c2noc(CSc3nc4ccccc4o3)n2)cc1	-	0	-	-	-	-
Cc1cccc(C)c1NC(=O)CN1C(=O)S/C(=C\c2cccn2-c2cccc(C(=O)O)c2)C1=O	?	0	0	?	?	0
O=C(Nc1ccc(N2CCOCC2)cc1N1CCOCC1)c1ccc([N+](=O)[O-])cc1	0	0	0	0	0	0
CC12CCC(C/C1=N\NC(N)=S)C2(C)C (stereo unspecified)	-	0	-	-	-	-
COc1ccccc1Nc1nnc(C)c(=O)[nH]1	0	0	0	0	0	0
COc1cc(CN2CCN(Cc3ccc(C)cc3)CC2)cc(OC)c1	-	0	-	-	-	-
Cc1ccccc1S(=O)(=O)NC(=O)C1(C)CCN1C(=O)CCc1ccc(Cl)cc1Cl (stereo unspecified)	0	0	0	0	0	-
Cc1n[nH]c(C)c1NC(=O)CN1CCN(S(=O)(=O)c2ccc(C(F)(F)F)cc2)CC1	0	-36.6	0	0	0	0
C=CCN=c1scc(-c2ccco2)n1/N=C/c1ccc(O)c(O)c1O	0	0	0	0	56µM	0
O=C(c1cccc(Cl)c1)N1CCN(Cc2ccncc2)CC1	0	-31.0	0[15.6 µM]	0	0	0
CC1=Nc2ccccc2/C1=C\c1nc(-c2ccc(F)cc2)oc1O	89µM	0	?	0	0	28µM
O=C(c1ccccc1)[C@@H]1[C@@H](C(=O)c2ccco2)[C@@]2(C(=O)Nc3ccccc32)[C@H]2c3ccccc3C=CN12	-	0	-	-	-	-
COc1ccccc1CN1CCN(C(=O)c2ccncc2)CC1	0	-30.0	0	0	0	0
SMILES	EPAC1 agonist	LDHA block	EPAC2 agonist	EPAC2 antag	EPAC1 antag	USP1-UAF1 inh
CSc1ccccc1NC(=O)CN(C)CC(=O)Nc1ccccc1F	0	-31	0	0	0	0
CCc1noc(C)c1C(=O)Nc1nc2c(C)cc(C)cc2s1	89.1µM	0	0	0	0	0
COc1cc2c(C#N)c(N3CCCC3)nc(N)c2c(N)n1	0	0	0	0	?	7.9µM
O=C(c1cccs1)N1CCN(Cc2ccccc2)CC1	0	0	0	0	0	0
COc1ccc(CNC(=O)C(=O)Nc2ccc(C)cc2C)cc1	-	-31	-	-	-	-
CCC(=O)N1CCc2cc(CNC(=O)c3ccccc3C)ccc21	-	0	-	-	-	0
Cc1ccc(N2C(=O)[C@@H]3[C@H](C2=O)C2c4ccccc4C=CN2[C@@H]3C(=O)c2ccco2)cc1 (stereo partly specified)	0	0	0	0	0	16µM
O=[N+]([O-])c1ccc(Sc2cccc[n+]2[O-])c2nonc12	0	0	0	56µM	35µM	?
Oc1sc(C=Nc2ccc(F)cc2)c2ccccc12	0	0	0	0	0	32µM
COc1ccc(C(=O)C[n+]2cn(C(F)F)c3ccccc32)c(F)c1	0	-40	0	0	0	0
C=CCn1c(=O)[nH]c2nc3cc(N=CN(C)C)c(C)cc3nc2c1=O	0	0	?	0	0	?
Cc1nc2ccccc2c(=O)n1/N=C/c1ccccc1O	0	0	0	0	79µM	0
CCC1CCCCN1C(=O)Cn1c(=O)n(CC2CCC(C(=O)NC)CC2)c(=O)c2sccc21 (stereo unspecified)	-	0	-	-	-	0
Cc1ccc(Cl)cc1NC1=C/C(=N\S(=O)(=O)c2cccs2)c2ccccc2C1=O	0	0	0	0	0	3.16µM
O=C(c1cccs1)N1CCN(Cc2ccncc2)CC1	0	-33.3	0	0	0	0
CCN(CC)C(=O)c1sc(NC(=O)C(c2ccccc2)c2ccccc2)c(C#N)c1C	-	0	-	-	-	-
CCOc1ccc(CNC(=O)CCCn2c(=O)c3cccn3c3ccc(F)cc32)cc1	-	0	-	-	-	0
Cc1cc2ccccn2c1C(=O)c1ccc(Cl)cc1	0	0	0	?	0	0
COC(=O)C1=C(C)NC(C)=C([N+](=O)[O-])C1c1ccccc1C(F)(F)F (stereo unspecified)	0	0	0	50µM	0	0
CCCCn1c(C2NC(=O)NC(C)=C2C(=O)OCC)nc2ccccc21 (stereo unspecified)	-	0	-	-	-	-
Cc1cc(O)c2c(CN3CCN(Cc4ccccc4)CC3)cc(=O)oc2c1	0	-31!	0	0	0	0
O=c1c(/C=N/Nc2ccccc2)c(Sc2nnnn2-c2ccccc2)nc2ccccn12	0	0	0	0	0	3.16µM
COc1cc(/C=C2\SC(=S)N(CC(=O)O)C2=O)ccc1OS(=O)(=O)c1ccc(C)cc1	0	0	0	?	89µM	0
COc1cc(OC)c(N(C)C(=O)C2CCCN(c3ncnc4c3nc3n4CCCCC3)C2)cc1Cl (stereo unspecified)	-	0	-	-	-	0
CC1CCc2[nH]c3ccc(C(=O)N4CCCC(C(F)(F)F)C4)cc3c2C1 (stereo unspecified)	112µM	0	0	0	?	0
Cc1cc2nc3c(=O)n(CCc4ccccc4)c(=O)[nH]c3nc2cc1N	?	0	100µM	0	0	18µM
CC1(C)Cc2c(sc(NC(=O)COc3cccc4ccccc34)c2C#N)C(C)(C)N1	0	0	0	0	0	17.8µM
